RORg inh: qHTS for inhibitors of ROR gamma transcriptional activity; Nuclear receptor ROR-gamma (Mus musculus), P51450; Drosophila S2 Gal4-RORgamma UAS-luciferase reporter, 20 h; Potency, µM (series often up to 53.6 µM), inactives show top-dose activity change, negative = inhibition, usual class: inhibitors; 5.4% of 310,000 active; note: potency is the fitted concentration of half-maximal effect; % is set by controls: 0 for no effect and ±100 for the full control effect; nearly all actives have a fitted effect of over 60% in size
Target sequence (P51450 whole entry, looked up, the tested form may be a part): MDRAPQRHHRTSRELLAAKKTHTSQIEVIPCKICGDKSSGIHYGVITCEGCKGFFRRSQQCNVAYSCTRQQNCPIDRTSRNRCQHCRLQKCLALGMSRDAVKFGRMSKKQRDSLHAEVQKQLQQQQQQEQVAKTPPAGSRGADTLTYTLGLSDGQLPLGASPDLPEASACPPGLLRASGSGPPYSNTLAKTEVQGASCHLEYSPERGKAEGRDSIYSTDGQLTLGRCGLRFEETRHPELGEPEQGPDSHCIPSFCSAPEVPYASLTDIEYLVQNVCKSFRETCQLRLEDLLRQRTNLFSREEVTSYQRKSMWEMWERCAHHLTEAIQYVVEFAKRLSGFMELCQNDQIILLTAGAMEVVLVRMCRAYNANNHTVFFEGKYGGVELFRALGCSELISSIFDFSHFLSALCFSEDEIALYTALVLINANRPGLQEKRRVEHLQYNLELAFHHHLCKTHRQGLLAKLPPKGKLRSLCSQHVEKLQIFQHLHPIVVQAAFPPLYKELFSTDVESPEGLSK
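Schneider cells (Drosophila), stable Gal4 DBD–ROR gamma + UAS-luc; 1 hr cmpd preincubation; Cu2+ induction 700 uM final; 20 hr ambient; luminescence.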
VP16 counter: VP16 counterscreen qHTS for inhibitors of ROR gamma transcriptional activity; Drosophila S2 Gal4-VP16 UAS-luciferase, luminescence, 20 h; Potency, µM (highest dose often 53.6 µM), inactives show at the highest dose activity, negative = inhibition, most hits filed as inhibitors; 3.5% of 310,000 active; AID 2546, 2010;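 note: Gal4-VP16 expression switched on by copper sulfate through the metallothionein promoter; potency is the fitted concentration of half-maximal effect; % is set by controls: 0 for no effect and ±100 for the full control effect; nearly all actives have a fitted effect of over 50% in size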
MCF10A rereplic: A quantitative high throughput screen for small molecules that induce DNA re-replication in MCF 10a normal breast cells. AID 624296, 2012. MCF 10A DNA re-replication, Hoechst nuclear intensity, 48 h. 2.9% of 350,000 active. Potency, µM (series often up to 46.1 µM), for inactives: top-dose activity, positive = re-replication, usual class: activators; note: potency is the fitted concentration of half-maximal effect; % of control where 0% means no effect; nearly all actives have a fitted effect of over 50% in size
SW480 rereplic: A quantitative high throughput screen for small molecules that induce DNA re-replication in SW480 colon adenocarcinoma cells. SW480 DNA re-replication, Hoechst DNA content imaging, 48 h. Potency, µM (highest dose often 46.1 µM), inactives show at the highest dose re-replication activation, actives largely listed as activators. 1.8% of 340,000 active. AID 624297, 2012; note: potency is the fitted concentration of half-maximal effect; % of control where 0% means no effect; nearly all actives have a fitted effect of over 55% in size
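First, 250 cells per well were seeded. Next, compound or vehicle (23 nL) was pinned in, plates sat 48 hr at 37 C. Finally Hoechst was added for 40 min before fluorescence scanning.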
Giardia killer: Small Molecules that selectively kill Giardia lamblia: qHTS | Giardia lamblia trophozoite viability | activity change, % at 7.66 µM, hits read low | 0.15% of 340,000 active | AID 540267, 2011; in the data active = activity change below about -80%; inconclusive = between about -30% and that limit;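 note: parasites exposed to compound for two days anaerobically before the ATP read; % is set by controls: 0 for no effect and ±100 for the full control effect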
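Luminescent ATP signal served as the viability read-out, measured 15-30 min after adding ATP detection reagent to trophozoites that had been incubated with compounds for 48 hrs at 37 deg C anaerobically at 100 cells/well.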
BCR signal inh: qHTS Assay to Find Inhibitors of Chronic Active B-Cell Receptor Signaling; ABC-DLBCL IkBa-CBG/CBR reporter, luminescence ratio, 4 h; Potency, µM (top dose mostly 46.1 µM), for inactives: top-dose activity change, negative = inhibition, actives largely listed as inhibitors; 0.05% of 340,000 active; active = well fitted inhibition curve with a large enough effect in the signal ratio, with a control signal flat, not every such curve was filed as active; inconclusive = small, poorly fitted or top-dose-only effect, or effect the other way, or a change in a side signal; the % refers to the signal ratio;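 note: potency is the fitted concentration of half-maximal effect; plate controls were basal doxycycline-induced cells for no effect and cells given 10 µM MG132 for full effect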
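TMD8 ABC-DLBCL cells carrying doxycycline-inducible green luciferase fused to IkappaBalpha plus unfused red luciferase were exposed to compounds (up to 46 uM) for 4 hrs at 37C. Activity came from the overlap-corrected green/red luminescence ratio.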
* hit, by the source's call; ? = inconclusive; / = no result shown; [ ] = another dose, or the depositor's remark. This is a sample that favours compounds with a hit; in the whole collection about 8.3% have one here. Unless noted, calls come from the whole dose curve; as a rule, active = well fitted curve in the direction sought with a large enough effect; inconclusive = small, poorly fitted or top-dose-only effect, or another doubt; inactive = no such curve, though single readings can be large; an effect the other way counts as inactive or inconclusive.

SMILES	RORg inh	VP16 counter	MCF10A rereplic	SW480 rereplic	Giardia killer	BCR signal inh
Cn1c(C(=O)OCC(=O)NCCc2ccccc2)cc2sccc21	-15.6%	-1.2%	0.4%	5.5%	5.0	1.5%
COc1ccc(NC(=O)Cc2nnc(SCC(=O)NC3CCCCC3C)n2C)cc1 (centres undefined)	3.0%	4.1%	-1.0%	3.8%	-6.1	-4.6%
Cc1ccc(S(=O)(=O)N(C(=O)c2ccncc2)c2ccc(OC(=O)c3ccncc3)c3ccccc23)cc1	12.6µM*	?	?	12.9%	-7.3	?
CCOC(=O)c1nc(N/N=C/c2ccccc2)sc1Br	17.8µM*	?	?	5.1%	1.1	?
CCOC(=O)C1=C(CC)Nc2ccccc2N=C1NC(=O)c1cc(C)on1	/	/	7.9%	-8.2%	4.8	?
O=C(Cc1ccccc1Nc1c(Cl)cccc1Cl)OCO/N=[N+](\[O-])N1CCCC1	?	17.8µM*	/	/	-16.1	/
CN(CC(=O)Nc1ccc(F)cc1)C(=O)CN1C(=O)NC2(CCCc3ccccc32)C1=O (centres undefined)	-1.6%	-6.3%	-3.1%	-6.0%	4.4	-1.6%
O=C1NC[C@@H](Cc2cccc3ccccc23)N(CC2(c3ccccc3)CC2)C1=O	2.3%	-10.9%	?	?	-21.9	-15.7%
CC(=O)c1sc(NC(=O)c2ccc3c(c2)OCO3)nc1C	-19.0%	-6.1%	8.7%	-3.4%	2.3	?
CSc1cccc(NC(=S)N2CCC(c3ccccc3)C2)c1 (centres undefined)	?	?	10.8%	-1.1%	-2.1	6.0%
CN(C)c1cccc(C(=O)NNC(=S)NC2CC3CCC2C3)c1 (centres undefined)	3.98µM*	-14.0%	-1.0%	-5.4%	-1.8	?
Cc1c(NC(=O)C(C)OC(=O)c2ccc(NC(=O)CC#N)cc2)c(=O)n(-c2ccccc2)n1C (centres undefined)	/	/	-35.3%	-9.2%	-5.3	-5.0%
O=C(Nc1ccccn1)c1ccc2c(c1)OCO2	-40.3%	?	-11.6%	16.9%[1.84 µM]	-4.8	?
CN(C)S(=O)(=O)c1cccc(NC(=O)c2ccc(COc3ccccc3)cc2)c1	-44.2%	6.31µM*	?	12.1%	7.6	?
CCCS(=O)(=O)c1ncc(Cl)c(C(=O)N(Cc2ccccc2)Cc2ccco2)n1	/	/	/	/	11.0	/
CCOC(=O)c1ccccc1NC(=O)Nc1ccc(OC)c(OC)c1	-16.2%[0.365 µM]	/	0.4%	7.1%	18.7	8.1%
Cn1c(C(=O)NCCCN2CCN(c3ccccc3F)CC2)cc2c(=O)[nH]c3ccccc3c21	15.2%	-20.6%	23.1µM*	16.1%	5.5	0.2%
O=C1C(=O)c2ccc(-c3ccccc3)cc2-c2ccccc21	3.16µM*	3.55µM*	?	5.8µM*	-0.8	?
c1ccc(-c2cn3c(n2)-c2ccccc2C3)cc1	10µM*	?	11.5%	-2.8%	?	?
O=C1[C@@H]2[C@H]3CC[C@H](C3)[C@@H]2C(=O)N1O	-9.8%	3.6%	1.16µM*	?	3.5	?
O=C(O)C(c1ccccc1)N1C(=O)/C(=C/c2cccs2)SC1=S (centres undefined)	-23.1%	-10.2%	-3.6%	-0.3%	-8.5	?
NS(=O)(=O)c1ccc(O)c(NC(=O)c2ccc([N+](=O)[O-])o2)c1	1.0%	7.1%	?	11.6µM*	-20.2	-10.8%
COc1ccc(/C=N/NC(=O)c2nc(Cl)c(Cl)c(N)c2Cl)cc1COc1ccc(F)cc1F	?	-26.1%	14.6µM*	?	13.3	-0.4%
O=c1c2ccccc2nc(-c2ccccc2Cl)n1O	10µM*	?	-3.7%	-4.0%	-5.3	3.7%
CC(C)c1ccc(/C=C(\c2nc3ccccc3[nH]2)S(=O)(=O)c2ccccc2)cc1	?	?	2.59µM*	11.6µM*	-13.9	?
SMILES	RORg inh	VP16 counter	MCF10A rereplic	SW480 rereplic	Giardia killer	BCR signal inh
O=C(CCc1nc(-c2ccccc2Cl)no1)NCCc1ccccc1	1.3%	-6.4%	-0.1%	-3.8%	-2.8	-9.6%
CC(=O)[C@@H]1[C@@H](C(=O)c2ccc(F)cc2)[C@]2(C(=O)Nc3ccccc32)[C@H]2C=Cc3cc(F)ccc3N12	18.6%	-7.8%	20.6µM*	?	2.6	?
COc1ccc(N(C(C)C(=O)Nc2cccnc2)S(C)(=O)=O)cc1 (centres undefined)	6.2%	8.3%	2.1%	-3.0%	-3.4	-5.7%
Cc1ccc(Oc2coc3cc(O)ccc3c2=O)cc1	-7.4%	-2.7%	-9.7%	-13.4%	14.7	1.9%
Cc1ccc(/C=N/Nc2ccnc3cc(Cl)ccc23)c(C)c1	?	8.91µM*	?	?	-87.9*	?
C/C(=N\Nc1nc2c(s1)CCCC2)c1ccc(Cl)cc1	1.26µM*	11.2µM*	?	?	1.1	5.0%
COc1ccc(-c2nc3c4ccccc4n(CC(=O)N4CCN(c5ccccc5F)CC4)c(=O)n3n2)cc1	/	/	/	/	/	-4.7%
O=C(N/N=C/c1ccco1)C1CC1c1ccccc1 (centres undefined)	11.8%	-13.9%	-13.0%	-1.9%	3.5	5.9%
CCOc1ccc(OCC)c(NC(=O)CSc2nc3ccccc3c(=O)n2C)c1	-15.1%	20µM*	9.1%	2.1%	-0.1	-0.4%
CC(=O)Nc1cccc(NC(=O)C2CCCN2C(=O)Nc2cccc(C)c2)c1 (centres undefined)	-39.4%	-1.2%	9.2µM*	-15.5%	-10.6	0.3%
CC(=O)c1ccc(OCCCC(=O)Nc2cc(S(=O)(=O)N(C)C)ccc2C)cc1	25.7%	-5.9%	-3.5%	16.4µM*	6.6	-3.7%
CCCN1C(=O)c2ccccc2NC1c1ccc(OC)c(COc2cccc(C)c2C)c1 (centres undefined)	/	/	/	/	-0.4	/
C=C1CC(C(=O)N/N=C/c2ccc(O)cc2)C1	2.7%	15.8%	-4.2%	16.4µM*	1.5	?
CC1(C)CC[C@]2(C(=O)O)CC[C@]3(C)C(=CC[C@@H]4[C@@]5(C)CC[C@H](O)C(C)(C)[C@@H]5CC[C@]43C)[C@@H]2C1	-20.5%	-0.6%	-5.6%	-37.6%	3.4	7.6%
C=C1C(=O)O[C@H]2[C@H]1[C@@H](O)CC(=C)[C@@H]1CC(=O)[C@@H](C)[C@H]21	12.6µM*	?	11.6µM*	4.61µM*	-8.2	?
COc1cc(/C=N/N=C2/NC(=O)C(Cc3ccc(F)cc3)S2)ccc1O (centres undefined)	12.6µM*	?	?	?	-1.9	?
CC(C)(C)c1ccccc1NC(=S)NCc1ccccc1	5.8%	?	?	1.5%	8.0	0.6%
O=C(c1cnccn1)N1CCC[C@@]2(CCN(Cc3nccs3)C2)C1	16.5%	-8.1%	/	/	/	/
CC(C)(C)n1nnnc1C(c1cccnc1)N1CCN(c2cccc(C(F)(F)F)c2)CC1 (centres undefined)	26.4%	-6.5%	6.1%	-1.1%	-17.8	?

Assay outcomes as filed in PubChem BioAssay.
